Most compounds without a hit are left out; they make up all but 11% or so of the library.
L3MBTL1 block = qHTS Assay for the Inhibitors of L3MBTL1 | Lethal(3)malignant brain tumor-like protein 1 (Homo sapiens), Q9Y468 | AlphaScreen L3MBTL1–H3K9me1 peptide binding | Potency, µM (series often up to 57.1 µM), without a hit: at the top dose activity, negative = inhibition, actives largely listed as inhibitors | 0.66% of 230,000 active; also: potency is read from the fitted curve at half-maximal effect; % is scaled to controls: 0 for no effect and ±100 for the full control effect; nearly all actives have a fitted effect of over 60% in size
Target sequence (Q9Y468 whole entry, looked up): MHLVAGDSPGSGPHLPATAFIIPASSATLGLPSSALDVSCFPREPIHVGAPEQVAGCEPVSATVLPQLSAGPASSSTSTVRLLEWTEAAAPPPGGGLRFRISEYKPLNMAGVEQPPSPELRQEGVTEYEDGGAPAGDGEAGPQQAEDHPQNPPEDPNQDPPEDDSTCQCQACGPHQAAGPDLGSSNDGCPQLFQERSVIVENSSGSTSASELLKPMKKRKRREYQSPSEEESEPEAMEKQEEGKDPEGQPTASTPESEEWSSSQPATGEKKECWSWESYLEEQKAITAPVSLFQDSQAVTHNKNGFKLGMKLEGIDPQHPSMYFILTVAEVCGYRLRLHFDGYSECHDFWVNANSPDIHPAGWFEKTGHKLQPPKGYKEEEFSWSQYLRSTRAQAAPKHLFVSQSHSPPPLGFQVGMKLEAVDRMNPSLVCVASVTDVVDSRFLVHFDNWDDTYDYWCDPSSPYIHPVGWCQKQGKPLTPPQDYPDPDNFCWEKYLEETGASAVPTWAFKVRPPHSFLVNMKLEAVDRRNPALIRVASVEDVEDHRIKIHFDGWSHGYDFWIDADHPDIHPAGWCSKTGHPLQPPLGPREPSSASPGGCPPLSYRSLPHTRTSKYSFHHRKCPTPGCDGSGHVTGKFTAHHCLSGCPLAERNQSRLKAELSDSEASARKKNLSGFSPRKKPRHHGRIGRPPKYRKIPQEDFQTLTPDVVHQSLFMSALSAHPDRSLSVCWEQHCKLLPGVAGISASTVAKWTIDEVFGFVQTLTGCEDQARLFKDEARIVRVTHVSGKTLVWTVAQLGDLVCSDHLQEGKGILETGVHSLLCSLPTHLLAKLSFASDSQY
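Read-out is AlphaScreen signal from streptavidin donor and nickel chelate acceptor beads (10 ug/mL final each) bridging L3MBTL1 (50 nM) and biotinylated K9-monomethylated H3(1-15) peptide (75 nM), after 30 min compound exposure at room temperature.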
JMJD2A Tudor = qHTS Assay for Inhibitors of JMJD2A-Tudor Domain; AlphaScreen JMJD2A-Tudor / H3K4me3 peptide binding; Lysine-specific demethylase 4A (Homo sapiens), O75164; AID 504339, 2011; 4.4% of 390,000 active; Potency, µM (series often up to 114 µM), without a hit: top-dose activity change, negative = inhibition, most hits filed as inhibitors; also: potency is read from the fitted curve at half-maximal effect; % is scaled to controls: 0 for no effect and ±100 for the full control effect; nearly all actives have a fitted effect of over 50% in size
PI5P4K alpha inh = qHTS for Inhibitors of phosphatidylinositol 5-phosphate 4-kinase (PI5P4K) | max response, % | PI5P4Kalpha enzyme, ADP-Glo luminescence, 60 min; active compounds read low | 1.2% of 330,000 active | AID 652105, 2013; active = max response of -50% or lower; inconclusive = between -30% and -50%; inactive = -30% or higher; also: value at the top dose of about 77 µM; % is scaled to controls: 0 for no effect and ±100 for the full control effect
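Compounds were pin-transferred onto PI5P4Kalpha and substrate in HEPES pH 7.4 buffer with EGTA, CHAPS and 5% DMSO. ATP (5 microM final) started the reaction, which ran 60 minutes at room temperature before ADP-Glo detection.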
HP1b binding inh = HTS for Inhibitors of HP1-beta Chromodomain Interactions with Methylated Histone Tails | Chromobox protein homolog 1 (Homo sapiens), P83916 | AlphaScreen HP1-beta / biotin-H3K9me3 peptide binding | Potency, µM (top dose mostly 114 µM), for inactives: at the top dose activity change, negative = inhibition, hits mostly inhibitors | 0.56% of 390,000 active; also: potency is read from the fitted curve at half-maximal effect; nearly all actives have a fitted effect of over 70% in size
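AlphaScreen: HP1-beta (50 nM) preformed 30 min with biotin-H3(1-18)K9me3 peptide (50 nM) in PBS pH 7.4, 0.01% Tween-20. Compound added for 30 min at RT, then streptavidin donor/nickel chelate acceptor beads (10 ug/mL) for 30 min.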
G9a block = qHTS Assay for Inhibitors of Histone Lysine Methyltransferase G9a; 8.8% of 350,000 active; G9a H3K9 monomethylation, AlphaScreen, 2 h; Potency, µM (top dose mostly 102 µM), for inactives: top-dose activity, negative = inhibition, actives largely listed as inhibitors; also: potency is read from the fitted curve at half-maximal effect; % is scaled to controls: 0 for no effect and ±100 for the full control effect; nearly all actives have a fitted effect of over 75% in size
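Chemiluminescent proximity detection of H3K9 monomethylation, read after 10 min bead incubation in the dark. Reaction: 20 nM G9a, 500 nM biotin-H3K9 peptide, 20 uM SAM cofactor, 2 h, room temperature, following 15 min enzyme-compound preincubation.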
BAZ2B block = qHTS Assay for Inhibitors of BAZ2B. Bromodomain adjacent to zinc finger domain protein 2B (Homo sapiens), Q9UIF8. AlphaScreen BAZ2B-H3K14Ac peptide displacement. Potency, µM (titrated, usually from 114 µM), for inactives: at the highest dose activity change, negative = inhibition, hits mostly inhibitors. 4.4% of 360,000 active; also: potency is read from the fitted curve at half-maximal effect; % is scaled to controls: 0 for no effect and ±100 for the full control effect; nearly all actives have a fitted effect of over 60% in size
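BAZ2B 50 nM plus b-H3(5-23)K14Ac 50 nM, PBS pH 7.4/0.01% Tween-20, 30 min RT; compound added (max 110 uM), 30 min RT; streptavidin donor/Ni-chelate acceptor beads 10 ug/mL final, 20 min dark; AlphaScreen read.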
Numbers without * were called inactive; u = inconclusive; x = no result given; [ ] = dose if it differs, or a comment. Unless noted, calls follow the shape of the dose curve; as a rule, active = well fitted inhibition curve with a large enough effect; inconclusive = small, poorly fitted or top-dose-only effect; inactive = no such curve, though single readings can be large or run the other way.

SMILES	L3MBTL1 block	JMJD2A Tudor	PI5P4K alpha inh	HP1b binding inh	G9a block	BAZ2B block
COc1ccc(-c2sc3cc(OC)c(OC)cc3c2C#CC(C)(C)O)cc1	1.9%	-26.2%	8.0	27.8%	13.4%[0.501 µM]	u
O=C(O)c1ccc(-n2c(-c3cc(C4CC4)[nH]n3)n[nH]c2=S)cc1	0.3%	20µM*	-7.2	43.6%	17.8µM*	-10.4%
Cc1cccc(N=Nc2ccc(O)c3ncccc23)c1	20µM*	31.6µM*	-28.7	u	7.08µM*	8.91µM*
CCc1ccc(-c2nc(CN3CCC(C(=O)NCCN(CC)c4ccccc4)CC3)c(C)o2)cc1	u	50.1µM*	0.7	u	u	u
COc1cccc(NC(=O)C2=C(C)C(=O)OC23CCN(C(C)=O)CC3)c1	x	-19.5%	x	24.9%	-1.8%[59 µM]	10.0%
Cc1ccccc1-c1cccc([C@@H]2C[C@H]3CN(Cc4cccnc4)C(=O)[C@]34CCCN24)c1	-14.3%	u	-1.3	-11.5%	50.1µM*	-26.8%
Cc1cccc(-c2n[nH]c(=S)n2/N=C/c2ccco2)c1	-4.2%	7.94µM*	4.1	7.1%	x	-26.3%
COc1ccccc1NNC(=O)c1cc(C(C)(C)C)nn1Cc1ccccc1	-6.7%	-34.5%	0.5	8.2%	12.6µM*	u
CCC(NC(=O)Nc1cccc(C)c1)c1c(-n2cccc2)sc2c1CCN(C)C2 (stereo not given)	x	u	x	2.6%	-31.0%[59 µM]	-38.2%
CCOn1c(=O)c(=O)n(OC)c2ccccc21	x	-1.7%	2.1	19.9%	11.3%	-4.0%
O=c1c2ccccc2nc2oc3ccccc3n12	-3.5%	-13.2%	-8.6	-10.0%	25.1µM*	4.8%
Cc1ccc(C(=O)Nc2ccc(C(=O)N/N=C/c3cccnc3)cc2)cc1	x	u	6.3	u	79.4µM*	-34.4%
Cc1nccc(-c2cccc(N/N=C(\C#N)C(=O)c3ccccc3)c2)n1	-16.6%	u	-20.3	-5.4%	u	-28.0%
Cc1oc2c(c1C(=O)NCc1cccc(Br)c1)C1=NCCN1C=N2	x	-4.7%	x	23.8%	9.8%[59 µM]	-6.7%
CCOc1ccc(NC(=S)NNC(=O)c2cc(Br)ccc2Cl)cc1	6.3%	-29.4%	7.5	-15.6%	44.7µM*	-18.7%
CC(=O)c1ccc(N2CCN(S(=O)(=O)c3cc(-c4onc(C)c4C)ccc3C)CC2)cc1	x	10.1%	x	20.0%	0.9%[59 µM]	0.4%
Nc1ccccc1SC1CC(=O)N(c2ccc3c(c2)OCO3)C1=O (stereo not given)	x	-4.7%	0.0	-4.2%	0.1%	14.5%
COc1ccccc1Nc1nc(-c2cccc([N+](=O)[O-])c2)cs1	-21.1%	u	23.4	-14.0%	u	u
Cc1ccc(Cl)cc1NC(=O)NCc1cccn1Cc1ccc(F)cc1	x	-8.4%	x	32.2%	-2.5%[59 µM]	-1.5%
O=C(O)COc1c(-c2ccco2)oc2ccccc2c1=O	x	-4.2%	0.4	40.0%	44.7µM*	-1.6%
O=C(COC(=O)CCc1nc2ccccc2c(=O)[nH]1)Nc1ccc2c(c1)OCO2	-10.2%	2.7%	-28.6	40.7%	56.2µM*	-17.1%
N#CCCn1cnc2c(=S)nc[nH]c21	-4.3%	35.5µM*	x	6.6%	u	-33.1%
CN(C)c1ccc(C(=O)/C=C/c2ccc(Br)cc2)cc1	-1.4%	-26.1%	0.0	40.1%	u	-4.8%
COc1ccc(NC(=O)C(C)N(c2ccccc2)S(C)(=O)=O)cc1 (stereo not given)	x	-6.2%	x	23.8%	-35.6%[59 µM]	-2.2%
COC(=O)Cn1c(C)c(/C=C/c2cc[n+](C)cc2)c2ccccc21	0.4%	u	-2.7	u	39.8µM*	u
SMILES	L3MBTL1 block	JMJD2A Tudor	PI5P4K alpha inh	HP1b binding inh	G9a block	BAZ2B block
COc1ccccc1-c1noc(-c2ccc(N3CCC(C)CC3)c([N+](=O)[O-])c2)n1	x	-17.5%	x	25.6%	4.6%[59 µM]	0.6%
Cn1c(Cc2ccccc2)nnc1SCCC(=O)Nc1ccccc1	x	-7.5%	-7.8	6.9%	7.94µM*	13.5%
CCc1ccc(Nc2cc(C)nc3nc(Cc4ccc(Cl)cc4)nn23)cc1	x	-13.2%	x	37.0%	0.3%[59 µM]	-18.3%
COc1ccc(C2=C(C)C(=O)N(Cc3ccc(C(=O)NC(C)c4ccccc4)cc3)S2(=O)=O)cc1 (stereo not given)	x	-1.0%	x	26.5%	8.2%[59 µM]	-15.9%
c1ccc(-c2ncc3ccccn23)cc1	-8.2%	-28.5%	-1.7	-4.4%	79.4µM*	-36.7%
COc1ccccc1N1CCN(/N=C/C=C\c2ccco2)CC1	-10.0%	56.2µM*	-4.4	-55.1%	35.5µM*	50.1µM*
Cc1nc(NC(=O)c2ccccc2)sc1-c1csc(N)n1	-7.8%	u	-14.0	-19.8%	8.91µM*	u
CN(C)c1ccc(/C=C2\CCC/C(=C\c3ccccc3)C2=O)cc1	-3.6%	u	25.2	-15.9%	3.55µM*	u
O=C(O)CN1C(=O)/C(=C\c2cccc(OCc3ccc(Cl)cc3)c2)SC1=S	x	u	1.7	-11.0%	39.8µM*	44.7µM*
CC(=O)c1nc(N2C(=O)CC(Cc3cccc(C)c3)C2=O)sc1C (stereo not given)	0.7%	14.5%	x	28.9%	-9.1%	-25.7%
COc1ccc(C(=O)c2ccc(OC)cc2O)c(O)c1	0.3%	-0.3%	0.7	13.4%	4.8%	5.1%
CN1C(=O)/C(=C/c2cn(CC(=O)NCc3ccco3)c3ccccc23)NC1=S	-2.2%	x	x	x	x	u
O=C(N/N=C\c1ccc(Oc2ccccc2)cc1)c1csnn1	-18.4%	-17.4%	-6.4	42.3%	0.891µM*	0.5%
CCS(=O)(=O)N1CC(=O)N(c2cc(C)cc(C)c2)C(C)(C(=O)NC2CCCCC2)C1 (stereo not given)	x	-4.3%	x	36.0%	7.4%[59 µM]	2.1%
Cc1[nH]c(=O)[nH]c(=O)c1C1N2CC3(C(C)C)CN1CC(C(C)C)(C2)C3=O (stereo not given)	x	-17.0%	x	0.0%	u	-3.7%
Cc1ccc(-c2n[nH]c(=S)n2/N=C/c2sccc2C)cc1	0.0%	-21.6%	2.6	6.6%	0.631µM*	-12.8%
CCOc1ccc(/C=C2\SC(=S)N(NS(=O)(=O)c3ccc(C)cc3)C2=O)cc1OC	-22.9%	u	2.4	-10.0%	u	u
C/C=C/C(=O)Nc1cccc(C2=NOC3(C2)C[C@H](C(N)=O)N(C(=O)/C=C/C)C3)c1 (stereo not given in full)	x	-14.9%	0.5	22.8%	-2.6%[59 µM]	-0.5%
CC(C)(C)c1ccc(C2=NC(C)(C)N(CC(=O)Nc3ccc(F)c(F)c3)C2=O)cc1	x	-3.4%	x	36.2%	4.5%[59 µM]	-5.9%
CCCCC(CC)CNC(=O)CCCn1c(=O)[nH]c2ccsc2c1=O (stereo not given)	x	-2.4%	x	25.3%	-40.7%[59 µM]	6.7%
Cc1ccc(NC(=O)C2CCCN(S(=O)(=O)c3ccc4[nH]c(=O)ccc4c3)C2)cc1Cl (stereo not given)	x	-11.0%	x	15.2%	-9.4%[59 µM]	-12.4%

Compound activity (PubChem)
